Screens deposited in PubChem BioAssay by ICCB-Longwood Screening Facility, Harvard Medical School.
CapD inh: inhibitors of Bacillus anthracis CapD enzyme; purified CapD enzyme, fluorescence intensity read-out; stronger effect = lower value; z-score (no concentration beside the values); 140,000 compounds, 0.23% hits; AID 492967; in the data active = z-score mostly below about -2.9, no sharp cut-off; inactive = mostly above about -1.9
Hits are given with their value. Shown is part of a subset that was picked to be rich in hits.

Cc1c(C(=O)N(C)Cc2ccccc2)sc2nc3n(c(=O)c12)CCCC3 was read as CapD inh inactive.
For O=C(O)CCN1C(=O)SC(Nc2ccccc2)C1=O (stereo unspecified) the results were CapD inh inactive.
CCOC(=O)c1cnc(N2CCc3ccccc3C2)nc1N was read as CapD inh -3.9.
CC(C)(C)C(=O)Nc1nnc(-c2ccc3c(c2)CCCC3)o1 was read as CapD inh inactive.
`COc1cc(CNc2ccccc2SC)ccc1O` gave CapD inh inactive.
Screening O=C(NCc1nnc(SCC(=O)N2CCc3ccccc32)n1-c1ccc(F)cc1)c1cccs1 returned CapD inh inactive.
For CCOC(=O)c1sc2nc(C3CC3)cc(-c3ccc(OC)cc3)c2c1N the results were CapD inh inactive.
`O=c1[nH]c2c(s1)C(c1ccccc1)C1C3CCC(C3)C1S2` (stereo unspecified) gave CapD inh inactive.
For O=C(O)CN1C(=O)/C(=C\c2cc([N+](=O)[O-])ccc2Cl)SC1=S the results were CapD inh inactive.
`CC(=O)Nc1ncnc2sc3c(c12)CCCC3` gave CapD inh -8.8.
COc1ccc(C2C(C(=O)/C=C/c3ccccc3)=C(O)C(=O)N2CCO)cc1 (stereo unspecified) was read as CapD inh -3.9.
`Cc1ccc(/C=C2/SC(=S)N(C(C)C(=O)O)C2=O)o1` (stereo unspecified) gave CapD inh inactive.
COC(=O)c1ccc([C@@H]2Nc3c(C)cccc3[C@@H]3C=CC[C@@H]32)cc1 was read as CapD inh inactive.
O=C1CSC(N=Nc2c(O)[nH]c3ccccc23)=N1 was read as CapD inh -4.1.
For COCCOC(=O)C1=C(C)NC2=C(C(=O)CC(c3ccc(OC)c(OC)c3)C2)C1c1ccccc1Cl (stereo unspecified) the results were CapD inh inactive.
`CC(=O)Oc1ccc(-n2c(C)cc(/C=C3\C(=O)NC(=S)N(c4ccc(C)cc4)C3=O)c2C)cc1` gave CapD inh inactive.
O=C1C(=O)N(c2nncs2)C(c2ccc(Cl)cc2Cl)/C1=C(/O)c1ccc(F)cc1 (stereo unspecified) was read as CapD inh inactive.
`O=C(O)CC(C(=O)O)N1C(=O)/C(=C/c2ccc(-c3ccc(Br)cc3)o2)SC1=S` (stereo unspecified) gave CapD inh -4.5.
For COc1cccc(Cn2c(SCc3ccc(C(=O)NCc4ccccn4)cc3)nc3ccncc32)c1 the results were CapD inh inactive.
Screening COc1ccc(SCCC(=O)NCc2ccncc2)cc1 returned CapD inh -2.1.
`O=C(N/N=C/c1ccc(Br)cc1)c1ccc([N+](=O)[O-])o1` gave CapD inh inactive.
For O=c1oc(-c2cccc(C(F)(F)F)c2)nn1-c1ccc(C(F)(F)F)cn1 the results were CapD inh inactive.
For O=c1oc2ccccc2cc1-c1csc(Nc2ccc(F)cc2)n1 the results were CapD inh inactive.
Screening Cn1nc(C(F)(F)F)c(/C=N/OCc2ccc(Cl)c(Cl)c2)c1Cl returned CapD inh inactive.
`N=C1S/C(=C/c2ccc(-c3ccccc3C(=O)O)o2)C(=O)N1c1nccs1` gave CapD inh inactive.
`O=C(Cn1c(=O)oc2cc(S(=O)(=O)NCc3ccccc3)ccc21)NC1CCCCC1` gave CapD inh inactive.
Screening ON/C=N/c1ncc(C(F)(F)F)cc1Cl returned CapD inh inactive.
Screening O=c1oc(-c2ccccc2)cc(Cl)c1Cl returned CapD inh inactive.
For N#Cc1ccc(SCCO)c([N+](=O)[O-])c1 the results were CapD inh inactive.
Screening Cc1nc2nc(NCc3c(F)cccc3Cl)[nH]n2c(=O)c1C returned CapD inh inactive.
Screening NC(=O)c1cccc(N)c1 returned CapD inh inactive.
For C(=Nc1ccccc1)c1ccccc1 the results were CapD inh inactive.
For COC(=O)c1cc2cccc3c2n1CCS3 the results were CapD inh inactive.
`C=CCNC(=O)C1CC(=O)N(c2ccc(OCC(=O)Nc3ccc(F)cc3)cc2)C1` (stereo unspecified) gave CapD inh inactive.
CCOC(=O)C1=C(N)n2c(s/c(=C/c3ccccc3)c2=O)=C(C(=O)OCC)C1c1ccccc1 (stereo unspecified) was read as CapD inh inactive.
`O=S(=O)(NC1CCCc2ccccc21)c1cccs1` (stereo unspecified) gave CapD inh -1.7.
Cc1cc(/C=C2\C(=O)NC(=S)N(c3cccc(Cl)c3)C2=O)c(C)n1-c1cc(C(=O)O)cc(C(=O)O)c1 was read as CapD inh -5.9.
Screening COc1cc(CNc2ccc(C)cc2)ccc1O returned CapD inh inactive.
`COc1ccc2nc3c(nc2c1)-c1cccc2cccc-3c12` gave CapD inh inactive.
Screening CC(C)SC1=NSC2=NC(=O)/C(=C\c3ccc(-c4cccc(C(=O)O)c4)o3)C(=N)N21 returned CapD inh -13.
CC1C/C(=C\C=C\N(C)C)C(=O)/C(=C/C=C/N(C)C)C1 (stereo unspecified) was read as CapD inh inactive.
For N#CCCn1nc(-c2ccc(F)cc2)ccc1=O the results were CapD inh inactive.
O=C1CCC([N+](=O)[O-])C(C2CCCCC2)N1 (stereo unspecified) was read as CapD inh inactive.
CCN(C(=O)CSC1=NCCS1)C1CCCCC1 was read as CapD inh inactive.
Screening Fc1ccccc1C1N(Cc2ccccc2)CCN1Cc1ccccc1 returned CapD inh inactive.
`Cc1c(-c2csc(CS(=O)(=O)C(C)(C)C)n2)sc2ccccc12` gave CapD inh inactive.
Screening Cc1oc(-c2ccccc2)cc1C(=O)/C=C/N(C)C returned CapD inh inactive.
`COc1ccc(/C=C2/SC(=S)NC2=O)cc1COc1ccc(F)cc1F` gave CapD inh inactive.
`CCOc1ccc(-n2c(O)c(C3=c4ccccc4=NC3=O)sc2=O)cc1` gave CapD inh inactive.
For COc1ccc(C(=O)N2CCn3c2nc2ccccc23)cc1OC the results were CapD inh inactive.
`CCn1cc(NC(=O)NC2CCc3ccccc32)c(=O)c2ccc(C)nc21` (stereo unspecified) gave CapD inh inactive.
For O=C1NC(=S)S/C1=C\c1c(F)cccc1Cl the results were CapD inh -4.1.
`CN(C)C(=O)O/N=C(\N)c1ccc(OCc2ccccc2F)cc1` gave CapD inh inactive.
Screening Cc1cc(=O)oc(C)c1C(=O)NCCCN1CCN(c2ccc(F)cc2)CC1 returned CapD inh inactive.
For Cc1cccc(N2CCN(S(=O)(=O)c3c(C)c(C)cc(C)c3C)CC2)c1 the results were CapD inh inactive.
CCOC(=O)c1c(NC(C)=O)nc(SC)n1Cc1ccco1 was read as CapD inh -11.
Screening Cc1nn(-c2ccccc2)c2sc(C(=O)NC(C)C)cc12 returned CapD inh inactive.
O=C(O)CCCc1ccc2c(c1)OCO2 was read as CapD inh inactive.
Screening O=C(O)c1cccc2[nH]c3c(c12)CCCC3 returned CapD inh inactive.
Cc1c(C(=O)/C=C/N(C)C)nnn1-c1ccc(F)c(Cl)c1 was read as CapD inh inactive.
CCc1c(C)[nH]c(N)nc1=S was read as CapD inh -4.4.
`N=C1S/C(=C/c2ccc(-c3ccccc3[N+](=O)[O-])o2)C(=O)N1c1nonc1N` gave CapD inh inactive.
`COC(=O)C1C(=O)C2=C(CC1C)Nc1ccccc1NC2c1c[nH]c2ccccc12` (stereo unspecified) gave CapD inh inactive.
CCOC(=O)CSCCOc1ccc(C=C2C(=O)NC(=O)NC2=O)cc1OC was read as CapD inh inactive.
CC(=O)N1C(=O)c2ccc([N+](=O)[O-])cc2C1=O was read as CapD inh inactive.
